# High-throughput results (PubChem)
# ASK1 inh = inhibitors of human ASK1 kinase. inhibition, % at 7.44 µM. AlphaScreen MKK6 phosphorylation by ASK1, luminescence. Q99683. hit rate 0.99% among 22,000. AID 1159602; in the data active = inhibition above about 35%
# ULK1 primary = inhibitors of human ULK1 kinase. inhibition, % at 5.96 µM. AlphaScreen Atg13 phosphorylation by ULK1, luminescence. O75385. hit rate 1.9% among 30,000. AID 1259251; in the data active = inhibition above about 43%
# Target sequence (O75385 whole entry, looked up): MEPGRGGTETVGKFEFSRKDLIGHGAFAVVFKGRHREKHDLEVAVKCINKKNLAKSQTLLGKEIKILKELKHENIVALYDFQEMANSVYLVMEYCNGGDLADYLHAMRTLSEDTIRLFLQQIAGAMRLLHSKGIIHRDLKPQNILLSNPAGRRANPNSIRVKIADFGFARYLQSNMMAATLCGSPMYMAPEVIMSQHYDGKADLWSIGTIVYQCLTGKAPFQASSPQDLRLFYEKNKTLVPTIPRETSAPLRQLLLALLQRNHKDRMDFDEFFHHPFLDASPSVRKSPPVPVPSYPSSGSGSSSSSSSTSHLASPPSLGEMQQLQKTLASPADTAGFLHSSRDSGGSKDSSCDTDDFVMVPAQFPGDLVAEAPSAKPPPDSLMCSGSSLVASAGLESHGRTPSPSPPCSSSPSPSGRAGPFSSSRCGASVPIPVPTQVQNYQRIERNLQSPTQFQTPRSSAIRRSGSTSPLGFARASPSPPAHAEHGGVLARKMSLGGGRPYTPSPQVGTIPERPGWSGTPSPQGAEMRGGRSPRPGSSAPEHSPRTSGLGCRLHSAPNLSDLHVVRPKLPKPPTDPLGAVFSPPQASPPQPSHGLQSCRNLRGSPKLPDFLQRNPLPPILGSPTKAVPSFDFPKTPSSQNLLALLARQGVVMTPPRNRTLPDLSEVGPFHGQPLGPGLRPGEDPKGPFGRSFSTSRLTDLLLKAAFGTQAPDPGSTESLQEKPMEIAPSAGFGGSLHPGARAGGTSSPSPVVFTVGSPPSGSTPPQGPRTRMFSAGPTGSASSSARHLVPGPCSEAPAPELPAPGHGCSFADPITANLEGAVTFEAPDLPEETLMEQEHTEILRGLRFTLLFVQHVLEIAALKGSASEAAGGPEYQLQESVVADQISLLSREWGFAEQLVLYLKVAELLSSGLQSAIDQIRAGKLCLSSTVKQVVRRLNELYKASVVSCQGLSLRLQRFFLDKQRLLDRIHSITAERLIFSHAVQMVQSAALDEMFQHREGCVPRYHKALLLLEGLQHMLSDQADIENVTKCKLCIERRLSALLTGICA
# TruHits interf = interferes with AlphaScreen TruHits signal in ASK1 counter-screen; hit rate 20% among 220; AlphaScreen TruHits beads, signal interference counterscreen; shares compounds with ASK1 inh; IC50, µM;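 active = IC50 of 10 µM or lower in the counterscreen; inactive = IC50 above 10 µM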;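 also: loss of AlphaScreen light from TruHits beads alone with no ASK1 enzyme present; potency of signal reduction so a low IC50 flags an assay artifact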
# A number is an active result; n = inactive; x = not tested or not shown. Hits are enriched below; roughly 2.5% of the tested compounds scored in any of these assays.
SMILES,ASK1 inh,ULK1 primary,others
CC(C)n1cnc2c(Nc3ccccc3)nc(Cl)nc21,n,n,
Cc1cnc(Nc2nccc3ccccc23)nc1NCc1cccnc1,n,n,
FC(F)(F)c1ccc(Cn2cnc3c(Nc4ccccc4)nc(NC4CCN(Cc5ccccc5)CC4)nc32)cc1,n,n,
Cc1cc(NCCc2ccc(O)cc2)nc(Nc2cccc(N(C)C)c2)n1,55,n,TruHits interf=9
FC(F)(F)c1ccc(Cn2cnc3c(Nc4ccc5c(c4)OCO5)nc(NC4CCN(Cc5ccccc5)CC4)nc32)cc1,46,n,TruHits interf=n
CC(C)n1c(Nc2cccc(N(C)C)c2)nc2c(NC3CCN(Cc4ccccc4)CC3)ncnc21,38,n,TruHits interf=n
COc1nc(NCCc2ccc(O)cc2)nc(-c2cccc(N)c2)n1,n,n,
CCNc1nc(Nc2ccc(N3CCOCC3)cc2)c2ncn(C(C)C)c2n1,n,n,
COc1cc2nc(NCCN3CCOCC3)nc(Nc3ccc(N4CCOCC4)cc3)c2cc1OC,n,n,
O=C(O)c1cc(O)c2c(c1)[C@@H]([C@H]1c3cc(C(=O)O)cc(O)c3C(=O)c3c(O[C@H]4O[C@H](CO)[C@@H](O)[C@H](O)[C@H]4O)cccc31)c1cccc(O[C@H]3O[C@H](CO)[C@@H](O)[C@H](O)[C@H]3O)c1C2=O,x,67,
c1cc(Nc2nc(NCCN3CCOCC3)c3[nH]cnc3n2)ncn1,n,n,
Nc1ccc(O)c(N)c1,x,n,
c1cncc(CNc2ccnc(NCCN3CCOCC3)n2)c1,n,n,
O=C(NC1CC1)c1ccc(Nc2ccncc2)s1,n,n,
CC(=O)Nc1ccc(Nc2nc(Nc3ccc(N4CCOCC4)cc3)nc3c2ncn3C2CCCCC2)cc1,n,48,
CCN(CC)CCC(=O)N1c2ccccc2Sc2ccc(Cl)cc21,x,n,
c1ccc(N2CCN(c3nc(Nc4ccc(N5CCOCC5)cc4)c4ncn(-c5ccsc5)c4n3)CC2)nc1,45,n,TruHits interf=n
O=C(N[C@@H]1CCN(C(=O)c2cnccc2Nc2ccc(Cl)c(F)c2)C1)c1ccccn1,n,n,
Cc1noc(C)c1-c1nc(Nc2ccccc2)c2ncn(C3CCCCC3)c2n1,n,n,
CCNC(=O)c1c(NC(=O)COc2ccccc2C)sc2c1CCCC2,x,n,
CC(C)N(CCNc1nc(Nc2ccc(-n3ccnc3)cc2)nc2nc[nH]c12)C(C)C,n,n,
CC(=O)Nc1ccc(Nc2nc(Cl)nc3c2ncn3C(C)C)cc1,n,47,
c1ccc(CN2CCC(Nc3nc(Nc4ccc(N5CCOCC5)cc4)nc4c3ncn4C3CCCCC3)CC2)cc1,50,n,TruHits interf=8.1
CC(=O)N1CC[C@H](NC(=O)c2cccc(-n3cc(NC(=O)Cc4ccccc4)cn3)c2)C1,n,n,
CC(C)n1cnc2c(NC3CC3)nc(N3CCN(c4ccccn4)CC3)nc21,43,n,TruHits interf=n
SMILES,ASK1 inh,ULK1 primary,others
CC(C)n1cnc2c(NC3CCN(Cc4ccccc4)CC3)nc(Nc3cccc(N(C)C)c3)nc21,36,n,TruHits interf=n
NC(C(=O)N1CCC(C(=O)Nc2ccc3[nH]ncc3c2)CC1)c1cccc(Br)c1 (centres undefined),n,n,
Cc1ccc(-c2ncn(-c3ccc(Nc4cc(-c5cnn(C)c5)c(Cl)cn4)cc3)n2)cn1,n,n,
NC(=O)c1ccc(-c2nc3ncnc(NCCCN4CCCC4=O)c3[nH]2)cc1,n,n,
CC(=O)Nc1ccc(Nc2cc(C)nc(Nc3ccc(-n4ccnc4)cc3)n2)cc1,n,n,
CN(C)c1cccc(Nc2nccc(NCCc3ccc(O)cc3)n2)c1,n,n,
Oc1ccc(-c2ncc(-c3cnccn3)c(-c3ccccc3)n2)cc1,x,n,
Cc1ncn(-c2ccc(Nc3ncc4cccc(-c5cncc6ccccc56)c4n3)cc2)n1,n,n,
Cc1cc(NC2CC2)nc(N2CCC(N3CCOCC3)CC2)n1,n,n,
O=C(NC1CC1)c1ccc(-c2nc(C(=O)NCCOc3ccccc3)cs2)cc1,n,n,
c1ccc(CN2CCC(Nc3nc(NCCOc4ccccc4)c4ncn(C5CCCCC5)c4n3)CC2)cc1,n,n,
O=C(NC1CCN(Cc2ccccc2)CC1)c1cc(N2CCc3ccccc3C2)nc2ccccc12,n,n,
CC(C)N(CCNC(=O)c1cnc(Nc2ccnn2C)s1)C(C)C,n,n,
CC(C)N(CCNc1cc(N2CCN(c3ccccn3)CC2)nc(N)n1)C(C)C,n,n,
Nc1cccc(-c2nc(NCCc3ccc(O)cc3)c3[nH]cnc3n2)c1,n,n,
O=C(NC1CC1)c1ccc(-c2nc(NCc3cccc(C(F)(F)F)c3)c3ncn(-c4ccccc4)c3n2)cc1,45,n,TruHits interf=n
Cc1ncn(-c2ccc(Nc3nccc(Nc4cccc(N)c4)n3)cc2)n1,n,n,
Cc1cc(Nc2ccc3c(c2)OCO3)nc(N2CCN(Cc3ccc4c(c3)OCO4)CC2)n1,37,n,TruHits interf=n
COc1ccc(CCNc2nc(Nc3cccc(N(C)C)c3)nc3c2ncn3Cc2ccc(C(F)(F)F)cc2)cc1,n,n,
FC(F)(F)c1cccc(CNc2nc(Nc3cnccn3)nc3c2ncn3-c2ccsc2)c1,n,n,
COc1cc(Nc2nc(N3CCc4ccccc4C3)nc3c2ncn3C(C)C)cc(OC)c1OC,40,n,TruHits interf=n
COc1nc(NCCN(C(C)C)C(C)C)nc(-c2ccc(C(=O)NC3CC3)cc2)n1,n,n,
CN1CCN(c2ccc(-c3ccc(C(=O)NCCc4ccc(O)cc4)s3)cc2)CC1,n,n,
COc1ccc(CNc2cc(C)nc(-c3cccc(OC(F)(F)F)c3)n2)cc1,n,n,
COc1cc(Nc2cc(C)nc(Nc3ccc(-n4ccnc4)cc3)n2)cc(OC)c1OC,n,n,
SMILES,ASK1 inh,ULK1 primary,others
CN(C)c1cccc(Nc2nc(NCCc3ccc(O)cc3)c3ncn(-c4ccccc4)c3n2)c1,36.8,n,TruHits interf=n
CC(C)n1cnc2c(NCc3ccccc3)nc(Nc3ccc(C(F)(F)F)cc3)nc21,n,n,
COc1ccc(-c2ncc(C)c(NCc3cccnc3)n2)cn1,n,n,
CC(C)N(CCNc1ncnc2c1nc(Nc1ccncc1)n2C(C)C)C(C)C,n,n,
c1cncc(CNc2nc(N3CCOCC3)nc3c2ncn3C2CCCCC2)c1,n,n,
CC(C)n1cnc2c(NCc3cccnc3)nc(Nc3ccc(C(F)(F)F)cc3)nc21,n,n,
CCN(CC)c1nc(Nc2ccc(N3CCOCC3)cc2)nc(N2CCN(Cc3ccc4c(c3)OCO4)CC2)n1,43,n,TruHits interf=n
OC1CCN(c2ccc(Nc3nccc(-c4cc(F)cc(N5CCN(C6CC6)CC5)c4)n3)cc2)CC1,41,55,TruHits interf=n
COc1ccc(CCNC(=O)c2ccnc(Nc3cccc(N(C)C)c3)c2)cc1,41,n,TruHits interf=n
Cc1ccc(-c2ncn(-c3ccc(Nc4nccc(-c5cncc6ccccc56)n4)cc3)n2)cn1,38,n,TruHits interf=n
Cc1nn(C)c(C)c1-c1ccc(C(=O)Nc2ccccc2)s1,n,n,
CCCCCCCCCCCCOS(=O)(=O)O,x,n,
FC(F)(F)c1cnc(Nc2ccc(N3CCOCC3)cc2)cc1Nc1cc(C2CC2)[nH]n1,n,80,
CCn1c(C2COc3ccc(OC)cc3C2)nc2cc(F)c(-c3cn[nH]c3)cc21 (centres undefined),n,n,
COc1ccc(CCNc2nc(Nc3ccc(N4CCOCC4)cc3)nc3c2ncn3Cc2ccc(C(F)(F)F)cc2)cc1,71.6,n,TruHits interf=9.52
c1cc(-n2cnc3c(Nc4ccc5c(c4)OCO5)nc(Nc4ccc(N5CCOCC5)cc4)nc32)cs1,50,n,TruHits interf=n
COc1cc(-c2cn[nH]c2)ccc1C(=O)NCCc1c[nH]c2ccccc12,n,n,
